D2 PAM-1 – positive allosteric modulators of human D2 dopamine receptor; P14416; DiscoveRx D2 beta-arrestin cells, luminescence, 90 min; 100% = 57 uM dopamine signal; potentiation, % (test concentration not listed); 360,000 compounds, 0.23% hits; in the data active = potentiation above about 50%; inconclusive = mostly about 30% to 49%
Target sequence (P14416 whole entry, looked up): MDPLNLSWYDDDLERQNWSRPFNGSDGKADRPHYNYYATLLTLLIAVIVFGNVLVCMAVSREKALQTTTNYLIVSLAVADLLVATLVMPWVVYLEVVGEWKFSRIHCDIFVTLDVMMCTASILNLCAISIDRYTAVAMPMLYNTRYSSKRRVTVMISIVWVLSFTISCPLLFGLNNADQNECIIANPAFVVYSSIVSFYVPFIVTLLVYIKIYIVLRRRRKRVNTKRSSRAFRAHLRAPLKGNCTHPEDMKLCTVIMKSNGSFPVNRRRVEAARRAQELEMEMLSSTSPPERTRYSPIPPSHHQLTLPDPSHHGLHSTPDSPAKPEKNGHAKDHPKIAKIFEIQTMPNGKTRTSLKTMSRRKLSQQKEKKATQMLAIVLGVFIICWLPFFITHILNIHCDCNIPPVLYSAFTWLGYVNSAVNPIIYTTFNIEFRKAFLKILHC
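PathHunter D2 cells, attached overnight at 37 deg C, received compound in DMSO plus dopamine at EC20 (50 nM final) for 90 min at 37 deg C. Beta-arrestin recruitment was read as luminescence after 1 h with detection reagent at ambient temperature.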
D2 antagonist – antagonists of human D2 dopamine receptor. 340,000 compounds, 2% hits. inhibition, % at 10 µM. HEK293 TREx D2 cells, calcium flux, dopamine EC80; in the data active = inhibition above about 30%; inactive = below that, where a call was filed
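Calcium mobilization kinetics were recorded at 1 s intervals in tetracycline-induced HEK293 T-REx D2 cells, first for 180 s after compound addition and then 180 s after EC80 dopamine.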
D2 PAM-2 – positively modulates the human D2 dopamine receptor allosterically. HEK293 T-REx D2, calcium flux, EC20 dopamine potentiation. potentiation, % at 10 µM. 340,000 compounds, 0.34% hits. AID 485347;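 active = potentiation over 3 SD above the plate norm, cut at about 30% in these data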
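Calcium flux readout, no-wash dye, 1 read/s. Inducible HEK293 Trex D2 line, overnight 30 C. Compound alone 180 s (agonist flags), then EC20 dopamine, another 180 s to score potentiation.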
D2 ag-1 – activates the human D2 dopamine receptor; P14416; DiscoveRx PathHunter D2 beta-arrestin, luminescence, 90 min; 100% = 57 uM dopamine signal; activation, % (no concentration beside the values); 360,000 compounds, 0.084% hits; in the data active = activation above about 40%; inconclusive = between about 15% and that limit
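Agonist mode: compounds alone added to overnight-plated D2 PathHunter cells for 90 min at 37 C, with 57 uM final dopamine (EC100) defining full response. Beta-arrestin recruitment detected by chemiluminescent reagent, read after 1 h at ambient temperature.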
D2 ag-2 – agonists of human D2 dopamine receptor; P14416; 340,000 compounds, 0.53% hits; HEK293 T-REx D2 cells, calcium flux agonist mode; activation, % at 2 µM;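 active = activation over 3 SD above normal in the single-dose calcium agonist read, cut at about 30% in these data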
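Tetracycline-induced HEK293 T-REx cells with force-coupled D2 receptor, plated overnight at 30 C, loaded with no-wash calcium dye. After a 10 s baseline, compound was pin-added and calcium flux read kinetically for 180 s; calcium rises flagged agonists.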
A number is an active result; – = inactive; ? = inconclusive; · = no result shown; ! = not active in a repeat. Rows were chosen to be rich in hits. Some 2.4% of all compounds tested hit in one or more screens of this group.

SMILES | D2 PAM-1 | D2 antagonist | D2 PAM-2 | D2 ag-1 | D2 ag-2
O=C(CC1SC(N2CCCCC2)=NC1=O)Nc1ccc(C(=O)O)cc1 (configuration not stated) | – | – | – | – | –
CNCCCC1c2ccccc2C=Cc2ccccc21 | – | 75 | – | – | –
CC1=C(C(=O)NCCN2CCN(C)CC2)C2(CCC(C)CC2)OC1=O (configuration not stated) | – | 61.5 | – | – | –
S=c1[nH]c(-c2ccccc2)cn1/N=C/c1ccccc1Br | – | – | – | – | –
Cc1ccc(NC(=O)CSCC#N)cc1 | – | 87 | – | – | –
CCOC(=O)c1sc(=S)n(-c2ccc(C)cc2)c1SC | – | 48 | – | – | –
COc1ccc(OC)c(C2C3=C(CCCC3=O)Nc3c2c(=O)n(C)c(=O)n3C)c1 (configuration not stated) | – | – | 32 | – | –
Cc1ccc(-c2c[n+](Cc3ccc(Cl)cc3)c3n2CCC3)cc1 | – | – | – | – | –
Cc1nn(S(=O)(=O)c2ccc(C(C)C)cc2)c(C)c1S(=O)(=O)N1CCCCCC1 | · | · | – | · | –
COc1ccc(CCNC(=O)Cn2c(=O)n(-c3ccc(OC)c(OC)c3)c(=O)c3ccccc32)cc1OC | · | · | – | · | –
CN=c1c([N+](=O)[O-])nn(-c2ccc3c(c2)OCCO3)n1O | – | – | – | 42.4 | –
Cc1cccc(C(=O)N2CCc3cc(CNC(=O)c4cc5ccccc5[nH]4)ccc32)c1 | · | · | – | · | –
COCCSc1ccccc1C(=O)N1CCN(c2ccccc2OC)CC1 | – | 38 | – | – | –
COc1cccc(C(=O)NNC(=O)CCN2CCN(c3ccccc3)CC2)c1 | – | · | · | – | ·
CN(Cc1nc(-c2cccc(Cl)c2)no1)C1CCOCC1 | – | 47 | – | – | –
Cc1c(C(=O)Nc2ccc3c(c2)OCO3)sc2nc(-c3ccccc3)cn12 | – | 67 | · | – | –
CCCCN(C)C(=O)c1ccc2c(c1)N(Cc1cccc(F)c1)C(=O)c1ccccc1S2 | · | · | – | · | –
Cc1ccccc1OCC(=O)NCC(=O)N/N=C/c1cccc([N+](=O)[O-])c1 | · | – | – | · | –
O=C1N[C@@H](Cc2ccccc2)[C@@H](c2ccco2)O1 | – | 31.8 | – | – | –
CC(C)Cn1cnc2c1c(=O)n(CC(=O)NC(=O)NC(C)(C)C)c(=O)n2Cc1ccccc1 | – | – | 31 | – | –
Cc1ccc(NC(=O)C(Cc2c[nH]c3ccccc23)NC(=O)OCC(C)C)cc1 (configuration not stated) | · | · | – | · | ·
CCN=C1S/C(=C\c2ccc(N3CCOCC3)cc2C)C(=O)N1CC | – | – | – | – | –
CCN1CCN(c2cc(N3CCc4ccccc4C3)c(F)cc2[N+](=O)[O-])CC1 | – | 61.6 | – | – | –
O=C(NCCNC(=O)c1ccc(-c2ccc(Cl)c(Cl)c2)o1)c1cnccn1 | – | – | 102.0 | – | –
CCOC(=O)C1=C(CNCCc2ccc(Cl)cc2)NC(=O)NC1c1ccc2c(c1)OCO2 (configuration not stated) | – | – | 31 | – | –
SMILES | D2 PAM-1 | D2 antagonist | D2 PAM-2 | D2 ag-1 | D2 ag-2
CCOC(=O)c1c(C)oc2c1c1c(c3ccccc32)OCN(CCCC(=O)O)C1 | – | – | – | – | –
CCS(=O)(=O)N1CC(=O)N(c2cc(Cl)ccc2C)C(C)(C(=O)NC2CCCCCC2)C1 (configuration not stated) | · | · | – | · | –
OCCC1CN(Cc2cc(F)ccc2F)CCN1CCCc1ccccc1 (configuration not stated) | – | 83.2 | – | – | –
Cc1ccccc1OCC(=O)N/N=C/c1cccc(Oc2ccc([N+](=O)[O-])cc2[N+](=O)[O-])c1 | 54.9 | – | – | – | –
COc1ccc([N+](=O)[O-])cc1NCc1cccnc1 | – | – | – | – | –
CCCS(=O)(=O)NCCc1csc2nc(-c3ccc(OC)cc3)nn12 | · | · | – | · | –
CCC(=O)N1CCc2cc(S(=O)(=O)NCCC(=O)N3CCN(c4ccccn4)CC3)ccc21 | – | – | 39.0 | – | –
O=[N+]([O-])c1ccc(OCCN2CCNCC2)cc1 | – | 32 | – | – | –
COc1cc(Cl)c(CC(=O)c2c[nH]c3ccccc23)cc1OC | – | 33 | – | – | –
CC(O)CNC(=O)C(=O)Nc1c2c(nn1-c1ccc(Cl)cc1)CSC2 (configuration not stated) | · | · | – | · | –
